Assay results as given in PubChem BioAssay (NCI).
About 79,000 compounds went through this panel and 15% of them were active in at least one assay; those are over-represented in the sample as a whole. Cut-off read from the data, not from the text of the source: active = growth inhibition above about 70%; inactive = the rest.

Tests used:
[1] = NCI Yeast Anticancer Drug Screen. Data for the rad52 strain (AID 147);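 note: 0% = growth of vehicle-treated control cultures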; settings: S. cerevisiae rad52 mutant growth inhibition, hits give high values
Summary of the method: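 DNA repair-defective yeast; compound exposure; growth scored against vehicle controls.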

[2] = NCI Yeast Anticancer Drug Screen. Data for the wt1 strain (AID 149);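 note: 0% = growth of vehicle-treated wt1 cultures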; settings: S. cerevisiae wt1 strain (SPY 50644) growth inhibition, hits give high values
Summary of the method: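 The wt1 strain was treated with compounds, and growth was compared with vehicle-treated cultures to give inhibition.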

[3] = NCI Yeast Anticancer Drug Screen. Data for the rad50EPP+ strain (AID 151);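 note: 0% = growth of vehicle-treated control cultures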; settings: S. cerevisiae rad50 mutant strain, hits give high values
Summary of the method: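 rad50EPP+ yeast treated with test compounds. Readout: growth vs vehicle control.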

[4] = NCI Yeast Anticancer Drug Screen. Data for the mgt1 strain (AID 153); settings: S. cerevisiae mgt1 mutant growth inhibition, hits give high values
Summary of the method: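 Growth inhibition relative to vehicle controls was scored for the mgt1 yeast strain after compound exposure.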

[5] = NCI Yeast Anticancer Drug Screen. Data for the rad50 strain (AID 155);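 note: 0% = growth of vehicle-only cultures of the same strain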; settings: S. cerevisiae rad50 strain growth inhibition, hits give high values
Summary of the method: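 Cells are treated with compound, grown, and their growth is then scored against vehicle-only cultures of the same repair-deficient yeast strain.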

[6] = NCI Yeast Anticancer Drug Screen. Data for the mec2-1 strain (AID 157); settings: S. cerevisiae mec2-1 strain, hits give high values
Summary of the method: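 Growth inhibition is read against vehicle-treated controls after compound exposure of the mec2-1 yeast strain, which is defective in DNA damage repair or cell cycle control.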

[7] = NCI Yeast Anticancer Drug Screen. Data for the rad14 strain (AID 159);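 note: 0% = growth of vehicle-treated control cultures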; settings: S. cerevisiae rad14 strain growth inhibition, hits give high values
Summary of the method: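 Readout: yeast growth inhibition, referenced to vehicle-only cultures. Strain bears a defined alteration in DNA damage repair.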

[8] = NCI Yeast Anticancer Drug Screen. Data for the sgs1 mgt1 strain (AID 161);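 note: 0% = growth of cultures given vehicle only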; settings: S. cerevisiae sgs1 mgt1 strain, hits give high values
Summary of the method: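 Percent growth inhibition was derived by comparing compound-exposed mutant yeast with vehicle-exposed cultures. The strain carries alterations in DNA damage repair.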

[9] = NCI Yeast Anticancer Drug Screen. Data for the CLN2oe strain (AID 163);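 note: 0% = growth of vehicle-only control cultures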; settings: S. cerevisiae CLN2oe strain, hits give high values
Summary of the method: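 Compound-treated yeast; growth vs vehicle ctrl = % inhibition. Genetically altered strain (cell-cycle control).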

[10] = NCI Yeast Anticancer Drug Screen. Data for the cln2 rad14 strain (AID 165);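 note: 0% = growth equal to vehicle treated cultures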; settings: S. cerevisiae cln2 rad14 strain, hits give high values
Summary of the method: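 Growth inhibition, relative to vehicle-treated controls, is the read-out. The test organism is a yeast strain with defined genetic alterations, cln2 rad14.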

[11] = NCI Yeast Anticancer Drug Screen. Data for the bub3 strain (AID 167); settings: S. cerevisiae bub3 mutant strain, hits give high values
Summary of the method: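 Part of a panel of yeast mutants defective in DNA damage repair or cell cycle regulation. Each strain is grown with compound, and inhibition is calculated relative to solvent-treated cultures.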

[12] = NCI Yeast Anticancer Drug Screen. Data for the wt2 strain (AID 169);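 note: 0% = growth of vehicle-treated yeast cultures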; settings: S. cerevisiae wt2 strain growth inhibition, hits give high values
Summary of the method: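 Compound exposure of yeast; growth compared with vehicle controls; inhibition reported.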

[13] = NCI Yeast Anticancer Drug Screen. Data for the mlh1 strain (AID 171);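 note: 0% = growth of vehicle-treated control cultures of the same strain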; settings: S. cerevisiae mlh1 strain growth inhibition, hits give high values
Summary of the method: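 Compounds are applied to a genetically altered yeast strain, and its growth is compared with that of vehicle-treated cultures to give percent inhibition.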

[14] = NCI Yeast Anticancer Drug Screen. Data for the sgs1 strain (AID 173);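 note: 0% = growth of vehicle-only control cultures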; settings: S. cerevisiae sgs1 mutant, hits give high values
Summary of the method: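 Compounds applied to genetically altered yeast; growth compared with vehicle-treated cultures to give % inhibition.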

[15] = NCI Yeast Anticancer Drug Screen. Data for the mlh1 rad18 strain (AID 175); settings: S. cerevisiae mlh1 rad18 strain growth inhibition, hits give high values
Summary of the method: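 Cells of a genetically altered yeast strain, deficient in DNA damage repair, were treated with compound. Their growth was then compared with that of vehicle-treated cultures to give inhibition.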

[16] = NCI Yeast Anticancer Drug Screen. Data for the rad18 strain (AID 177); settings: S. cerevisiae rad18 mutant growth inhibition, hits give high values
Summary of the method: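 Compounds are applied to a repair-deficient yeast strain, and growth is compared with that of vehicle-treated cultures to give percent inhibition.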

[17] = at 5.0 µM (retest, dose inferred, filed as 0.5)
[18] = at 50.0 µM (retest, dose inferred, filed as 5.0)

Measured: growth inhibition

CN(C)CCNC(=Cc1ccc2ccccc2[n+]1C)NCCN(C)C
inactive: [1]; at 1.2 µM 0% | [1]; at 3.7 µM 0% | [1]; at 11.0 µM 0% | [1]; at 33.0 µM -1% | [1]; at 100.0 µM -2% | [2]; at 1.2 µM 0% | [2]; at 3.7 µM -2% | [2]; at 11.0 µM -2% | [2]; at 33.0 µM -1% | [2]; at 100.0 µM 0% | [3]; at 1.2 µM -2% | [3]; at 3.7 µM 0% | [3]; at 11.0 µM 1% | [3]; at 33.0 µM 3% | [3]; at 100.0 µM 2% | [4]; at 1.2 µM 0% | [4]; at 3.7 µM 0% | [4]; at 11.0 µM -3% | [4]; at 33.0 µM -1% | [4]; at 100.0 µM -1% | [5]; at 1.2 µM 1% | [5]; at 3.7 µM 1% | [5]; [17] -1% | [5]; at 11.0 µM 1% | [5]; at 33.0 µM 2% | [5]; [18] 2% | [5]; at 50.0 µM 24.2% | [5]; at 100.0 µM 1% | [6]; at 1.2 µM -5% | [6]; at 3.7 µM 0% | [6]; [17] 0% | [6]; at 11.0 µM 3% | [6]; at 33.0 µM 1% | [6]; [18] 2% | [6]; at 50.0 µM 19.6% | [6]; at 100.0 µM 1% | [7]; at 1.2 µM -2% | [7]; at 3.7 µM -1% | [7]; at 11.0 µM -2% | [7]; at 33.0 µM -3% | [7]; at 100.0 µM -2% | [8]; [17] -12% | [8]; [18] -13% | [8]; at 50.0 µM 19.4% | [9]; at 1.2 µM -3% | [9]; at 3.7 µM 0% | [9]; at 11.0 µM 0% | [9]; at 33.0 µM 4% | [9]; at 100.0 µM -1% | [10]; [17] 1% | [10]; [18] 8% | [10]; at 50.0 µM -2.95% | [11]; at 1.2 µM 2% | [11]; at 3.7 µM -3% | [11]; [17] -3% | [11]; at 11.0 µM 0% | [11]; at 33.0 µM -9% | [11]; [18] -2% | [11]; at 50.0 µM -4.65% | [11]; at 100.0 µM -5% | [12]; at 1.2 µM -2% | [12]; at 3.7 µM -3% | [12]; at 11.0 µM -2% | [12]; at 33.0 µM -2% | [12]; at 100.0 µM 0% | [13]; at 1.2 µM 0% | [13]; at 3.7 µM -2% | [13]; at 11.0 µM 1% | [13]; at 33.0 µM 0% | [13]; at 100.0 µM 0% | [14]; at 1.2 µM 0% | [14]; at 3.7 µM 0% | [14]; at 11.0 µM 0% | [14]; at 33.0 µM 0% | [14]; at 100.0 µM 1% | [15]; [17] -4% | [15]; [18] 47% | [15]; at 50.0 µM 34% | [16]; at 1.2 µM -2% | [16]; at 3.7 µM -4% | [16]; at 11.0 µM 0% | [16]; at 33.0 µM -2% | [16]; at 100.0 µM -1%
